Laboratory results from PubChem BioAssay (NCI).
Compounds without any hit were thinned out: in the full panel of roughly 79,000, 15% have a hit. Active and inactive are the calls of the source. Rule as the data show it: active = growth inhibition above about 70%; inactive = the rest.

Tests used:
[1] = NCI Yeast Anticancer Drug Screen. Data for the rad50 strain (AID 155);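 also: 0% = growth of vehicle-only cultures of the same strain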; conditions: S. cerevisiae rad50 strain growth inhibition; at 50.0 µM; active compounds read high
Procedure, shortened: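 A DNA repair-deficient yeast mutant serves as the test organism; compound-induced growth inhibition is calculated against vehicle-treated cells.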

[2] = NCI Yeast Anticancer Drug Screen. Data for the mec2-1 strain (AID 157); conditions: S. cerevisiae mec2-1 strain, at 50.0 µM, active compounds read high
Procedure, shortened: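 Strain: mec2-1 (DNA repair/cell cycle alteration). Compound exposure, then growth measured; inhibition expressed relative to vehicle.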

[3] = NCI Yeast Anticancer Drug Screen. Data for the sgs1 mgt1 strain (AID 161);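 also: 0% = growth of cultures given vehicle only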; conditions: S. cerevisiae sgs1 mgt1 strain, at 50.0 µM, active compounds read high
Procedure, shortened: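 Test agents were incubated with a DNA-repair-mutant yeast strain. Growth was then read and compared against vehicle-treated controls.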

[4] = NCI Yeast Anticancer Drug Screen. Data for the cln2 rad14 strain (AID 165);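 also: 0% = growth equal to vehicle treated cultures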; conditions: S. cerevisiae cln2 rad14 strain, at 50.0 µM, active compounds read high
Procedure, shortened: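 Compounds are applied to the cln2 rad14 yeast strain, and growth is then compared with that of vehicle-treated cultures to give inhibition.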

[5] = NCI Yeast Anticancer Drug Screen. Data for the bub3 strain (AID 167); conditions: S. cerevisiae bub3 mutant strain, at 50.0 µM, active compounds read high
Procedure, shortened: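 Inhibition values come from growth of compound-treated mutant yeast normalised to vehicle-treated controls.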

[6] = NCI Yeast Anticancer Drug Screen. Data for the mlh1 rad18 strain (AID 175); conditions: S. cerevisiae mlh1 rad18 strain growth inhibition; at 50.0 µM; active compounds read high
Procedure, shortened: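 Read-out is yeast growth inhibition, calculated against vehicle-only controls. The compound was applied to a strain engineered with DNA damage repair alterations.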

Measured: growth inhibition

Cc1cc(C=O)c(C)[nH]1
inactive: [1] 3.9% | [2] -3.55% | [3] -2.4% | [4] -11.2% | [5] 1.55% | [6] -4.4%

CCOCCC12CCCCC1C/C(=N/OC(C)=O)c1ccccc12 (stereo not drawn)
inactive: [1] 9.3% | [2] -5.95% | [3] -0.45% | [4] 1.2% | [5] 15.7% | [6] 35.8%

COc1ccc2c(c1)C=C(C(C)(C)C)NS2(=O)=O
inactive: [1] 23.6% | [2] -22.6% | [3] 2% | [4] -12.7% | [5] 59% | [6] 63.4%

CCCCC1=C(C)CCC1=O
inactive: [1] 17.9% | [2] 8.9% | [3] 8.7% | [4] 6.55% | [5] 2.85% | [6] 4.85%

Cc1nc(/N=C(\N)Nc2ccc(Cl)c(Cl)c2)[nH]c(=O)c1Cc1ccccc1
inactive: [1] 2.3% | [2] 1.65% | [3] -10.1% | [4] -6.75% | [5] -5.05% | [6] 3.65%

Cc1[nH]c(N)nc(=S)c1CCC(C)C
inactive: [1] -16.6% | [2] -9.7% | [3] -1.05% | [4] -100% | [5] -1.55% | [6] 17.2%

Cc1cn(C2CC(OS(C)(=O)=O)C(COC(c3ccccc3)(c3ccccc3)c3ccccc3)O2)c(=O)[nH]c1=O (stereo not drawn)
inactive: [1] 30.9% | [2] 1.95% | [3] 16.6% | [4] -15.2% | [5] -0.9% | [6] 15.3%

O=C(c1ccccc1)C(C(c1ccccc1)N1CCOCC1)N1CCOCC1 (stereo not drawn)
inactive: [1] -19.1% | [2] 2.2% | [3] -4.55% | [4] -9.45% | [5] -5.7% | [6] 0.65%

C#CCOc1c(C(=O)OCC)c(=O)n(C)c2ccccc12
inactive: [1] -10% | [2] -17.1% | [3] 12.8% | [4] 9.4% | [5] 3.55% | [6] 1.7%

C[C@H](CCc1nc(C#N)c(N)o1)[C@H]1CC[C@H]2[C@@H]3[C@@H](O)CC4C[C@@H](O)CC[C@]4(C)[C@H]3C[C@@H](O)[C@]12C (stereo partly drawn)
inactive: [1] 26.4% | [2] 9.8% | [3] 10.7% | [4] 9.55% | [5] -9.1% | [6] -2.85%

O=C(O)C1(C(=O)O)CCN(S(=O)(=O)c2ccccc2)CC1
inactive: [1] -4% | [2] -10.9% | [3] -39% | [4] -5.2% | [5] -9.85% | [6] -7%

CCOC(=O)C(C#N)=C1c2ccccc2Oc2ccccc21
inactive: [1] -3.7% | [2] 0.9% | [3] -2% | [4] -46% | [5] 6.95% | [6] -1.15%

O=C(c1ccccc1)C(O)(c1ccccc1)C(c1ccccc1)c1ccccc1 (stereo not drawn)
inactive: [1] 5.8% | [2] 18.6% | [3] 16.9% | [4] 13% | [5] 6.75% | [6] 8.05%

C=CCn1c(C23CC4CC(CC(C4)C2)C3)n[nH]c1=S
inactive: [1] 27.6% | [2] 37.7% | [3] -8.45% | [4] 19.2% | [5] 3.55% | [6] -26.3%

O=C1OCC(O)C(O)C(O)C(O)C1O (stereo not drawn)
inactive: [1] 36.1% | [2] 27.3% | [3] 26.2% | [4] 21.1% | [5] 38.4% | [6] 39.7%

CCN(CC)CCNc1c2ccc(Cl)cc2nc2c1c(C)nn2C
inactive: [1] -7.05% | [2] 9.15% | [3] 18.9% | [4] 21% | [5] 33.1% | [6] 6.95%

COc1ccc(-c2cc(-c3cc(-c4ccc(OC)cc4)on3)no2)cc1
inactive: [1] -1.6% | [2] -5.75% | [3] -26% | [4] -7.45% | [5] -35.5% | [6] -1.05%

CCCOC(=O)c1cc(C(=CCC[C@H]2CC[C@@]3(C)[C@@H](CC[C@@H]4[C@@H]3CC[C@]3(C)[C@@H](C(C)CCCC(C)C)CC[C@@H]43)C2)c2cc(Cl)c(O)c(C(=O)OCCC)c2)cc(Cl)c1O (stereo partly drawn)
inactive: [1] 8.7% | [2] -9.05% | [3] -0.55% | [4] 5.65% | [5] -4.05% | [6] -45%

NC(=O)C1OC1(c1ccccc1)c1ccccc1 (stereo not drawn)
inactive: [1] 20.8% | [2] 5.2% | [3] 3.05% | [4] -2.1% | [5] 4.15% | [6] 3.15%

CC1(c2ccccc2)OCCCO1
inactive: [1] -11.3% | [2] -7.15% | [3] -10.8% | [4] 0.65% | [5] -2.5% | [6] -0.8%

O=C(N/N=C/c1ccccc1)c1c(-c2cccnc2)cnc2ccccc12
inactive: [1] -12.8% | [2] -9.3% | [3] -10.6% | [4] 10.9% | [5] 12.3% | [6] 14.3%

Cc1ccc(S(=O)(=O)N(CCOc2c3occc3cc3ccc(=O)oc23)CCN(CCN(CCOc2c3occc3cc3ccc(=O)oc23)S(=O)(=O)c2ccc(C)cc2)S(=O)(=O)c2ccc(C)cc2)cc1
inactive: [1] -10.2% | [2] -11.7% | [3] -14.4% | [4] -31.6% | [5] -21.1% | [6] -6.8%

CN(C)CNc1ncnc2onc(-c3ccccc3)c12
inactive: [1] 10.1% | [2] 14.5% | [3] 13.7% | [4] 11.6% | [5] -5.5% | [6] -4.15%

COc1ccc(OC)c(/C=C/c2ccccc2)c1
inactive: [1] 0.5% | [2] -29.1% | [3] 8.25% | [4] -24.8% | [5] 1.6% | [6] -14.9%

COc1ccc(C2S/C(=C\c3cccc([N+](=O)[O-])c3)C(=O)N2NC(=O)Cc2ccccc2)cc1 (stereo not drawn)
inactive: [1] 0.65% | [2] -21.2% | [3] 3.85% | [4] -58.6% | [5] 36% | [6] 12.4%

CCOC(=O)CCC(NC(=O)c1ccc(NCc2ccc3nc(-c4ccccc4)c(Cl)nc3c2)cc1)C(=O)OCC (stereo not drawn)
inactive: [1] 29.7% | [2] -3.85% | [3] -5.3% | [4] -5.6% | [5] 1.7% | [6] 4.3%

O=[N+]([O-])c1ccc(/C(=N/Nc2ccccc2)c2ccc(Cl)cc2)cc1
inactive: [1] 13.2% | [2] 2.1% | [3] 1.65% | [4] -14.1% | [5] 9.8% | [6] 4.1%

CCCCCCCCCCCCC(Br)C(=O)OCC (stereo not drawn)
inactive: [1] 7.55% | [2] -7.6% | [3] 16.1% | [4] -5.2% | [5] -6.6% | [6] 3.95%

O=C1C(OC(=O)c2ccccc2)=C(c2ccc(O)cc2)C(=O)C(OC(=O)c2ccccc2)=C1c1ccc(O)cc1
inactive: [1] 24.1% | [2] 0.45% | [3] 5.55% | [4] 9.75% | [5] 17.2% | [6] -44.6%

C=CC(=O)OCCCCCCCCCC
inactive: [1] 47.8% | [2] 5.6% | [3] 28.8% | [4] -0.7% | [5] 13.8% | [6] 42.1%

Cc1c(N(C)C)ccc2c(=O)c3cccc(CC(=O)O)c3oc12
inactive: [1] 20% | [2] 21.7% | [3] -5.35% | [4] 8.6% | [5] -16.1% | [6] -5.05%

CC(CNC(=O)C12CC3CC(CC(C3)C1)C2)NC(=O)C12CC3CC(CC(C3)C1)C2 (stereo not drawn)
inactive: [1] 6.45% | [2] 11% | [3] -27.4% | [4] 7.85% | [5] -11.8% | [6] 14.3%

O=C1NC(N2CCCCC2)=N/C1=C\c1cccs1
inactive: [1] 2.5% | [2] 2.2% | [3] -12.9% | [4] 7.05% | [5] -11.8% | [6] -29.4%

O=C(Nc1ccccc1)Nc1cc(C(F)(F)F)ccc1Cl
inactive: [1] 36% | [2] 18.6% | [3] 4.15% | [4] -10.2% | [5] 2.95% | [6] -17.1%

CC(=O)OC1CCC(C(C)C)CC1 (stereo not drawn)
inactive: [1] 4.35% | [2] -2.95% | [3] -0.25% | [4] -28.2% | [5] 1.15% | [6] -13.1%

C=Cc1ccc(OC2OC(CO)C(OC3OC(CO)C(O)C(O)C3O)C(O)C2O)cc1 (stereo not drawn)
inactive: [1] 14.7% | [2] -18.9% | [3] -1.1% | [4] -58.9% | [5] -0.35% | [6] -2.8%

C=CCN1C(=O)C/C(=C2/CCC(=O)N2CC=C)C1=O
inactive: [1] -11.1% | [2] -27.4% | [3] -16% | [4] 3.6% | [5] 1.8% | [6] -9.8%

CCOc1ccc(-n2c(C)c(COC(=O)NC)c(COC(=O)NC)c2C)cc1
active: [6] 92.5%
inactive: [1] 16.1% | [2] -5.9% | [3] 68.9% | [4] 3.8% | [5] 67.2%
